Assay results reported in PubChem BioAssay (NCATS).
Where “and” joins values, the source holds several entries; their conditions need not be identical. Equal values may be shown once. Records with an inconclusive call do not appear. Calls of active or inactive are those of the source. Calls come from the whole dose curve; as a rule, active = well fitted inhibition curve with a large enough effect; inconclusive = small, poorly fitted or top-dose-only effect; inactive = flat fitted curve, though single readings scatter.

What was measured:
CRL-7250 = normal cell line; assay: Cytotoxic Profiling of Annotated Libraries Using Quantitative High-Throughput Screening (AID 1296008); settings: Five cell lines viability, CellTiter-Glo ATP luminescence, 48-72 h; max response: hits give low values; for max response: % is set by controls: 0 for no effect and ±100 for the full control effect
Method in brief: (§1)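 Cytotoxicity was measured as CellTiter-Glo ATP luminescence, read after 10 min at room temperature. Compound treatment of the cells lasted 48 or 72 hr at 37 degrees Celsius in a qHTS format.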

HaCat [1] = assay: as above; settings: Five cell lines viability, CellTiter-Glo ATP luminescence, 48-72 h; max response: hits give low values
Method in brief: as §1

KB-3-1 = assay: as above; settings: Five cell lines viability, CellTiter-Glo ATP luminescence, 48-72 h; max response: hits give low values
Method in brief: as §1

NIH3T3 = assay: as above; settings: Five cell lines viability, CellTiter-Glo ATP luminescence, 48-72 h; max response: hits give low values
Method in brief: as §1

MCC-13 = assay: qHTS assay to identify novel small-molecules to repurpose for Merkel cell carcinoma treatment (AID 1296009); settings: MCC and control cell lines, CellTiter-Glo viability, 72 h; series mostly up to 46 µM
Method in brief: (§2)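 72 hr, 37 degree celsius; NPC 8-pt / MIPE 11-pt dose response; compound pinned in DMSO; CellTiter-Glo, 10 min RT, luminescence; normalized to no-cell and DMSO controls.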

HACAT [2] = assay: as above; settings: MCC and control cell lines, CellTiter-Glo viability, 72 h; at 44.8 µM (top of the series) unless noted
Method in brief: as §2

TAB165 = assay: qHTS profiling for inhibitors of Plasmodium falciparum proliferation (AID 504749); settings: P. falciparum in erythrocytes, SYBR Green DNA, 72 h; series mostly up to 28.7 µM
Method in brief: (§3)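 Infected RBCs, 0.3% parasitemia/2.5% Hct final; cpd 72 h, 37 C, 5% CO2; lysis buffer with saponin/triton/SYBR Green I, o/n RT dark; FI 485/535; norm. to artemisinin (0.29 uM) and DMSO.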

W2 = assay: as above; settings: P. falciparum in erythrocytes, SYBR Green DNA, 72 h; series mostly up to 28.7 µM
Method in brief: as §3

HEK293 = assay: Cytotoxic Profiling of Annotated Libraries Using Quantitative High-Throughput Screening (AID 1296008); settings: Five cell lines viability, CellTiter-Glo ATP luminescence, 48-72 h; max response: hits give low values; for max response: % is set by controls: 0 for no effect and ±100 for the full control effect
Method in brief: as §1
Note: nearly all actives have a fitted effect of over 60% in size.
Potency is the fitted concentration of half-maximal effect.

Cn1cnc(=N)c2[nH]cnc21
active: Potency (CRL-7250) 8330 nM | Potency (HaCat [1]) 13200 nM | Potency (KB-3-1) 10500 nM | Potency (NIH3T3) 9350 nM | Potency (MCC-13) 14800 nM

COC(=O)C1C2CC3c4[nH]c5cc(OC)ccc5c4CCN3CC2CC(OC(=O)c2cc(OC)c(OC)c(OC)c2)C1OC (centres undefined)
inactive: max response (CRL-7250) -19.7% | outcome (HaCat [1]) | max response (KB-3-1) 3.89% | max response (NIH3T3) -9.23% | outcome (HACAT [2]) | Potency (MCC-13)

C[C@@H](NCc1cc2ccccc2[nH]1)c1cccc2ccccc12
inactive: max response (CRL-7250) 3.32% | outcome (HaCat [1]) | max response (KB-3-1) 3.8% | max response (NIH3T3) 2.38% | outcome (HACAT [2]) | Potency (MCC-13)

C=C1CCC2[C@](C)(CO)C(O)CC[C@]2(C)C1CC=C1C(=O)OCC1O (some centres undefined)
inactive: max response (CRL-7250) -1.23% | max response (HaCat [1]) -3.92% | max response (KB-3-1) 8.99% | max response (NIH3T3) 3.77% | Potency (MCC-13)

C=C(C)[C@@H]1CC[C@]2(C(=O)O)CC[C@]3(C)[C@H](CC[C@@H]4[C@@]5(C)CC[C@H](O)C(C)(C)[C@@H]5CC[C@]43C)[C@@H]12
inactive: max response (CRL-7250) -12.6% | max response (HaCat [1]) 1.59% | max response (KB-3-1) -12.2% | max response (NIH3T3) 0.0342% | Potency (MCC-13)

C[C@@H]1[C@H](C)CC[C@]2(C(=O)O)CC[C@]3(C)C(=CC[C@@H]4[C@@]5(C)C[C@@H](O)[C@H](O)[C@@](C)(CO)[C@H]5CC[C@]43C)[C@@H]12
inactive: max response (CRL-7250) -10.9% | max response (HaCat [1]) 2.03% | outcome (KB-3-1) | outcome (NIH3T3) | Potency (MCC-13)

Cc1coc2c1C(=O)C(=O)c1c-2ccc2c(C)cccc12
inactive: max response (CRL-7250) -23.2% | outcome (HaCat [1]) | outcome (KB-3-1) | max response (NIH3T3) -4.31% and -4.38% | outcome (HACAT [2]) | Potency (MCC-13)

CC(C)OC(=O)[C@H](C)N[P@](=O)(OC[C@H]1O[C@@H](n2ccc(=O)[nH]c2=O)[C@](C)(F)[C@H]1O)Oc1ccccc1
inactive: max response (CRL-7250) -5.93% | max response (HaCat [1]) -9.66% | max response (KB-3-1) 1.17% | max response (NIH3T3) -9.86% | Potency (MCC-13)

OCCN1C[C@H](O)[C@@H](O)[C@H](O)[C@@H]1CO
inactive: max response (CRL-7250) -0.792% | outcome (HaCat [1]) | outcome (KB-3-1) | max response (NIH3T3) -2.06% | outcome (HACAT [2]) | Potency (MCC-13)

CON=C(C(=O)N[C@@H]1C(=O)N2C(C(=O)O)=C(Cn3ccc(=N)n3CCO)CS[C@H]12)c1csc(N)n1
inactive: max response (CRL-7250) -8.38% | max response (HaCat [1]) 4.51% | outcome (KB-3-1) | max response (NIH3T3) 1.39% | Potency (MCC-13)

C=CCNc1c(O)cc2c(O)c1C[C@@H](C)C[C@H](OC)[C@@H](O)[C@@H](C)C=C(C)[C@H](OC(N)=O)[C@@H](OC)C=CC=C(C)C(=O)N2
active: Potency (CRL-7250) 37.2 nM | Potency (HaCat [1]) 372 nM | Potency (KB-3-1) 93.5 nM | Potency (NIH3T3) 590 nM | Potency (MCC-13) 5900 nM

COc1cccc2c1C(=O)c1c(O)c3c(c(O)c1C2=O)C[C@@](O)(C(C)=O)C[C@H]3O[C@H]1C[C@H](N)[C@H](O)[C@H](C)O1
active: Potency (CRL-7250) 132 nM | Potency (HaCat [1]) 418 nM | Potency (KB-3-1) 235 nM | Potency (NIH3T3) 209 nM | Potency (MCC-13) 590 nM

Oc1cc(-c2nc(-c3ccccc3)[nH]c2-c2ccncc2)ccc1Cl
inactive: max response (CRL-7250) -23.8% | max response (KB-3-1) -18.3%

COc1cccc2c1C(=O)c1c(O)c3c(c(O)c1C2=O)C[C@@](O)(C(=O)CO)C[C@@H]3O[C@H]1C[C@H](N)[C@H](OC2CCCCO2)[C@H](C)O1 (some centres undefined)
active: Potency (TAB165) 2240 nM | Potency (W2) 601 nM | Potency (HEK293) 332 nM | Potency (HaCat [1]) 2350 nM | Potency (KB-3-1) 833 nM | Potency (NIH3T3) 590 nM | Potency (MCC-13) 5260 nM

CC(=O)NCC(=O)N1[C@H]2CC[C@H]1c1cc(Nc3ncc(C(F)(F)F)c(NC4CCC4)n3)ccc12
active: Potency (HEK293) 5260 nM | Potency (HaCat [1]) 132 nM | Potency (KB-3-1) 1660 nM | Potency (NIH3T3) 1320 nM

C[C@@H](Cc1cc2c(c(C(N)=O)c1)N(CCCO)CC2)NCCOc1ccccc1OCC(F)(F)F
active: Potency (CRL-7250) 20600 nM
inactive: max response (KB-3-1) -7.67% | Potency (MCC-13)

Cc1nc(NC(=O)N2CCC[C@@H]2C(N)=O)sc1-c1ccnc(C(C)(C)C(F)(F)F)c1
inactive: Potency (MCC-13)
active: Potency (HEK293) 14800 nM | Potency (HaCat [1]) 3320 nM | Potency (KB-3-1) 8330 nM | Potency (NIH3T3) 16600 nM

CCCCC(=O)O[C@]1(C(=O)CO)[C@@H](C)C[C@H]2[C@@H]3CCC4=CC(=O)C=C[C@]4(C)[C@@]3(F)[C@@H](O)C[C@@]21C
inactive: outcome (CRL-7250) | outcome (KB-3-1) | max response (NIH3T3) -1.65% | Potency (MCC-13)
